# Screens from PubChem.
# An excerpt weighted towards active compounds, which were near 2.4% of everything screened.
# PP5 inh: PP5 (human) phosphatase inhibition | purified PP5c, OMFP substrate fluorescence | inhibition, % at 6.7 µM | 320,000 tested, 0.18% active | AID 1987;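 active = inhibition above the campaign's mean inhibition across all tested compounds plus 3 SD, cut at about 9.5% in these data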;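 note: 0% = DMSO only and 100% = 100 µM cantharidin control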
# Target sequence (P53041 whole entry, looked up): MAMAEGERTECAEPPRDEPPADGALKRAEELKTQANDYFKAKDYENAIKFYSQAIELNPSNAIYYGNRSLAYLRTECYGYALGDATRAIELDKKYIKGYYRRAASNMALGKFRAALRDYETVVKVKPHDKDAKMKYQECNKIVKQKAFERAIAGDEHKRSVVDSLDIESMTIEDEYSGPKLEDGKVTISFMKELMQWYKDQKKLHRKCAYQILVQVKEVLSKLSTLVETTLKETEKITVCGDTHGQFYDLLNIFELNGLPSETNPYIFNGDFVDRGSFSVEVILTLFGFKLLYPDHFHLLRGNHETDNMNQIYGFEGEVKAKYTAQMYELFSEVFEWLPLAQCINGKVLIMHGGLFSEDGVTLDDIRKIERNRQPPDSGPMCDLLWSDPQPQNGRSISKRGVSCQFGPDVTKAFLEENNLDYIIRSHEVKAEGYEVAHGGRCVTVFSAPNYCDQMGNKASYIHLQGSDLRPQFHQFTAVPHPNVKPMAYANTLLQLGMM
# PP1 inh: blocks human PP1-alpha phosphatase, a PP5 counter-screen. purified PP1alpha, OMFP fluorescence. 320,000 tested, 0.9% active. inhibition, % at 6.7 µM. P62136. AID 2235;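 active = inhibition above the mean inhibition of all tested compounds plus 3 SD, computed separately for each screening campaign, cut at about 15% in these data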
# NadD inh: inhibitors of Staphylococcus aureus NadD. purified NadD enzyme, colorimetric absorbance read-out. inhibition, % at 20 µM. 360,000 tested, 0.78% active; in the data active = inhibition above about 26%
# PREPL inh: inhibits the human prolyl oligopeptidase-like enzyme. Q4J6C6. recombinant PREPL, fluorescence polarization activity-based probe. inhibition, % at 5.96 µM. 320,000 tested, 0.68% active. AID 2751; in the data active = inhibition above about 43%;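 note: 0% = enzyme with DMSO and 100% = wells lacking enzyme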
# Rpn11 inh: blocks the human proteasome subunit Rpn11. human 26S proteasome, Ub4-pepOG fluorescence polarization; 20S core pre-blocked with epoxomicin. O00487. AID 588493. 360,000 tested, 0.59% active. inhibition, % at 20 µM;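 active = inhibition at 20 µM, scaled to each plate's controls, above about 33%, limit read from the data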
# PP1 confirm: confirmation of human PP1 phosphatase inhibitors; shares compounds with PP1 inh; inhibition, % at 6.7 µM; 1,900 tested, 52% active; AID 2358; purified PP1alpha, OMFP substrate fluorescence;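 active = mean PP1 inhibition above a set limit taken from the earlier primary screen, cut at about 15% in these data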
# PP5 counter: PP5 phosphatase inhibition, counter-screen for PP1 inhibitors; shares compounds with PP1 inh; purified PP5c, OMFP fluorescence; inhibition, % at 6.7 µM; 1,900 tested, 4% active; AID 2360;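 active = mean PP5 inhibition over triplicate wells above about 9.5% taken from the earlier PP1 screen, limit read from the data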
# Active calls of the source: *; . = no result shown.
SMILES,PP5 inh,PP1 inh,NadD inh,PREPL inh,Rpn11 inh,PP1 confirm,PP5 counter
COc1cccc(C(=O)NCc2ccco2)c1OC,1,-1,0,4,-4,.,.
COc1ccc(Cl)cc1S(=O)(=O)NC(C)c1cnn(-c2ccccn2)c1C (centres undefined),.,.,-2,.,0,.,.
CCOC(=O)c1[nH]nc(C(=O)c2ccc(Br)cc2)c1O,0,31*,2,-13,3,30*,-3
Clc1ccc(-c2nc(-c3cc4cc(Cl)ccc4o3)cs2)cc1,0,-1,3,0,-1,.,.
COc1ccc(OC)c(CN2C(=O)c3ccccc3C2c2nnnn2C(C)C)c1 (centres undefined),.,.,-6,.,.,.,.
CCOC(=O)c1ncccc1NC(=O)CC(=O)Nc1cccnc1C(=O)OCC,0,27*,-11,-3,3,5,1
CC(=O)N1CCN(C2c3cccc4cccc(c34)C2NS(=O)(=O)c2ccccc2)CC1 (centres undefined),4,-4,-1,17,-6,.,.
CCOC(=O)N1CCN(Cc2nc(N)nc(Nc3ccc(Oc4ccccc4)cc3)n2)CC1,2,23*,13,20,16,4,-1
CSCCC(NS(=O)(=O)c1c(Cl)cccc1Cl)C(=O)O (centres undefined),-6,4,-2,9,-2,.,.
CCCC(=O)N1CCC1(C)C(=O)Nc1ccc(OC)c(OC)c1 (centres undefined),.,.,-5,.,1,.,.
O=C(N/N=C/c1ccsc1)c1c[nH]c2ccccc12,0,38*,-2,-1,-3,-2,0
Cc1ccccc1-n1c(SCC(=O)N/N=C/c2c(C)nn(-c3ccccc3)c2C)nc2ccccc2c1=O,3,18*,29,9,4,9,3
O=C(C1=C[C@H](c2ccc(C(F)(F)F)cc2)C[C@H](OCc2ccc(CO)cc2)O1)N1CCOCC1,3,-1,-3,29,-6,.,.
C=CCc1cccc(/C=N/NC(=O)C(C)Nc2cccc(C)c2)c1O (centres undefined),8,5,3,-5,-1,.,.
CCN(CC)CCCN=Cc1c(-c2ccccc2)[nH]n(-c2nc3ccccc3s2)c1=O,3,30*,-1,14,0,5,-1
CC(=O)Cc1nsc(NC(=O)c2ccc(-c3ccc(Cl)cc3Cl)o2)n1,-3,-4,-3,0,-1,.,.
COCC(=O)NCc1ccc2c(c1)cc(C)n2C,1,2,2,4,-10,.,.
CC(C)(C)S(=O)N1Cc2cc(C(=O)NCC(F)(F)F)nc(-c3cccc(-c4cccc(F)c4)c3)c2[C@H]1CCO (some centres undefined),.,.,-8,.,-4,.,.
C[C@@H]1COC(=O)[C@H](Cc2ccc(F)cc2)CC/C=C\C[C@@H](CC(=O)NCCO)C(=O)N1,.,.,1,25,0,.,.
COc1cccc(NC(=O)Nc2nnc(-c3ccccc3SCc3ccccc3)s2)c1,-1,6,17,-6,-2,.,.
O=C(CSC(=S)N1CCOCC1)Nc1nc(-c2ccccc2)c(-c2ccccc2)o1,1,18*,15,-2,5,11,-3
